# CYP2C19 activ: cytochrome P450 2C19 (human) activation; P33261; recombinant CYP2C19, luciferin-H EGE luminescence; stronger effect = higher value; 0 = fully inhibited enzyme, 1 = untreated enzyme; activation factor at 5 µM; 96,000 tested, under 10 active; AID 1025;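 active means activation factor of at least 2 at 5 µM in the primary screen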;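 further: 0 = wells with 2.5 mM tranylcypromine and 1 = vehicle-only wells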
# Target sequence (P33261 whole entry, looked up): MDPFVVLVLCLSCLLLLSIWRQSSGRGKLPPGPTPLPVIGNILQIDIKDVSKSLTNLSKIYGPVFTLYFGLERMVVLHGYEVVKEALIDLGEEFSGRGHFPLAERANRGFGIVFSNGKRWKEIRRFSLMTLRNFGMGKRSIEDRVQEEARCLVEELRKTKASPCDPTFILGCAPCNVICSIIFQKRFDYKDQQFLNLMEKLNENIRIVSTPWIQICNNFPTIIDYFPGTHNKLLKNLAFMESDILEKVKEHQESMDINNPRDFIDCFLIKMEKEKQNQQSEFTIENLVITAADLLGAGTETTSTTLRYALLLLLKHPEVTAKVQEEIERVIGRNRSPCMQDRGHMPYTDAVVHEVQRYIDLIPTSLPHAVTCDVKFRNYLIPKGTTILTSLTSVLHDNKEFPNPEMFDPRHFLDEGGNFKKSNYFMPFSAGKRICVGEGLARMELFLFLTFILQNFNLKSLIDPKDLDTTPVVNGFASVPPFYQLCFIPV
# CYP2C9 activ: activators of human CYP2C9. P11712. recombinant CYP2C9, luciferin-H conversion, luminescence; stronger effect = higher value; factor 1 = untreated enzyme, 0 = blocked. activation factor at 5 µM. 1.4% of 96,000 active. AID 1024;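 active means activation factor of 2 or more for CYP2C9 at a 5 µM dose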;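 further: 0 = sulfaphenazole-blocked wells and 1 = vehicle-only wells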
# Cav32 inh: blocks human Cav3.2 T-type calcium channel | O95180 | Cav3.2-expressing cells, Fluo-4 calcium fluorescence FDSS; stronger effect = lower value | B-score at 10 µM | 4% of 100,000 active;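 active means single-dose well whose peak fluorescence ratio is a statistical outlier from its plate by either plate-standardised score or position-corrected B-score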
# CYP2C9 inhib: inhibitors of human CYP2C9. P11712. CYP2C9 Supersomes, luciferin-H conversion, luminescence. inhibition, % at 5 µM. 20% of 96,000 active;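 active means blocking of liver enzyme CYP2C9 beyond about 50% at 5 µM, limit read from the data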
# PTK2B oligo ant: blocks oligomerization of human Pyk2 in cells. Q14289. Q293 cells, Pyk2 FERM NanoBiT luminescence; stronger effect = lower value. z-score (the deposit names both 25 µM and 10 µM). 0.83% of 99,000 active;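 active means Z-score of -3 or lower, scaled per plate to the spread of control and sample wells; inactive means z-score above -3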;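 further: negative z-score means lost luminescence so less FERM oligomerization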
# CYP2C19 inhib: inhibitors of human CYP2C19; P33261; CYP2C19 Supersomes, luciferin-H EGE luminescence, 30 min; inhibition, % at 5 µM; 21% of 96,000 active;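 active means CYP2C19 inhibition above a set limit at 5 µM in the primary screen, cut at about 50% in these data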;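 further: plate controls were negative control wells for no effect and 2.5 mM tranylcypromine positive control for full effect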
# Active calls of the source: *; nt = not tested or not shown. The list is not random: actives were taken first. Their share in the collection is about 27%.
SMILES,CYP2C19 activ,CYP2C9 activ,Cav32 inh,CYP2C9 inhib,PTK2B oligo ant,CYP2C19 inhib
Cc1c(C#N)c2ncnc(N)c2n1-c1ccccc1,0.8,0.8,nt,16,0.66,15
COC(=O)C(NC(C)=O)(Nc1ccccc1)C(=O)OC,0.9,1,0.035,-3,-0.22,5
Cc1ccccc1NC(=O)c1c(O)c2cccc3c2n(c1=O)CCC3,1,0.9,nt,6,nt,1
O=C(CSc1nccc(=O)[nH]1)Nc1ccc(Br)c(Cl)c1,0.7,0.2,1.5,79*,0.31,34
O=C(Nc1ccc(Cl)cc1)c1csc(-c2ccccc2)n1,0.7,0.6,-0.8,38,-0.17,28
CCn1cc(/C=N/NS(=O)(=O)c2ccc(C)cc2)c(C)n1,0.1,0.2,nt,83*,1.4,88*
COc1ccc(NC(=O)C2CCC(N3C(=O)C4C5C=CC(C5)C4C3=O)CC2)cc1 (stereo not drawn),1,0.8,0.96,21,0.14,1
CC(C)C1(C)C(=O)N=C2c3ccccc3C(=O)N21 (stereo not drawn),0.7,1,0.045,2,0.42,33
COc1cc(/C=C/C(=O)OCC(=O)NCC2CCCO2)ccc1OCC#N (stereo not drawn),nt,nt,nt,nt,1.8,nt
COc1ccc(C2NC(=O)NC(O)(C(F)(F)F)C2C(=O)c2ccccc2)cc1OC (stereo not drawn),0.9,0.8,0.46,18,-0.46,9
CC(=O)NCCn1c(SCC#N)nc2ccccc2c1=O,0.8,0.9,0.41,6,1.3,24
Cc1ccc(/C=C2\CCC3=C2OC(N)=C(C#N)C3c2ccc(C)cc2)cc1 (stereo not drawn),1,0.4,-6.5*,56*,-0.27,-1
Cc1ccc(CNS(=O)(=O)c2ccc(C(C)(C)C)cc2)n1C,0.3,1.9,-0.92,-90,0.16,73*
Clc1ccc2[nH]c3c(N4CCC5(CC4)OCCO5)ncnc3c2c1,0.2,0.3,1.7,73*,nt,76*
O=C(Nc1ccc2nc(-c3cccs3)[nH]c2c1)c1cccs1,0.4,0.2,-0.76,81*,0.01,57*
COc1ccc(NC(=O)c2oc3ccccc3c2NC(=O)c2ccc3c(c2)OCO3)cc1,0.6,0.5,-1.1,55*,-2.1,36
O=C(NCCN1CCOCC1)c1csc2c1CCCCC2,1,1.1,2.1,-12,1.4,1
CC1(C)NC(=O)N(CC(O)CN2C(=O)CCC2=O)C1=O (stereo not drawn),1.1,1.2,0.13,-22,-0.07,-8
Cc1ccc(C(=O)Nc2ccc(S(=O)(=O)N3CCc4ccccc4C3)cc2)o1,0.4,0.7,-2.8,29,-0.89,61*
Cc1nc(N)c(C#N)c(-c2cccnc2)c1C,1,2*,1.1,-96,-1.2,3
O=C1CSC(c2ccccn2)N1Cc1cn2ccccc2n1 (stereo not drawn),0.8,1.1,nt,-11,-0.18,20
Cc1cc(C)n(CC(=O)n2c(C)c(C)c3ccccc32)n1,nt,nt,-0.057,nt,1.5,nt
CCC(C(=O)c1ccc(O)cc1)c1ccccc1 (stereo not drawn),0.5,1.3,-3.6,-29,-0.12,52*
COc1ccc(C(=O)c2cc3ccc(O)cc3oc2=O)cc1,0.4,0.7,0.63,35,-1.1,63*
CCN1CCN(C(CNS(=O)(=O)c2ccc(OC)cc2)c2cccnc2)CC1 (stereo not drawn),1,1.1,0.79,-5,nt,2
SMILES,CYP2C19 activ,CYP2C9 activ,Cav32 inh,CYP2C9 inhib,PTK2B oligo ant,CYP2C19 inhib
COc1ccc(Br)cc1C1SCCN1S(C)(=O)=O (stereo not drawn),0.5,1,-0.038,3,0.24,50
Cc1ccc(S(=O)(=O)N/N=C/c2cn(C)nc2C)cc1,0.5,0.4,0.03,64*,0.89,51*
Cc1cc(C(=O)CSc2nc3ccccc3[nH]2)c(C)n1C,0.1,0.4,1.3,60*,-0.12,87*
CCCOc1ccccc1C1CC(=O)Nc2cc3c(cc21)OCCO3 (stereo not drawn),nt,nt,nt,nt,-2.2,nt
Cc1ccccc1-n1c(=O)cc(NCC2CCCO2)[nH]c1=O (stereo not drawn),nt,nt,1.2,nt,0.85,nt
Cc1ccc(S(=O)(=O)NCC2CCC(C(=O)O)CC2)cc1 (stereo not drawn),1,0.9,-0.035,8,0.68,4
Cc1ccc(C(=O)Nc2ccc(Cc3ccncc3)cc2)cc1[N+](=O)[O-],0.1,0.1,nt,90*,-0.05,91*
CC(C)c1ccc(NC(=O)C2CC(=O)N=C(N)S2)cc1 (stereo not drawn),1,1.1,0.17,-11,-0.26,2
O=S(=O)(c1ccc2c(c1)oc1ccccc12)N1CCOCC1,0.9,1.4,-0.58,-42,-0.93,10
O=C(Cc1cccs1)N1CCN(c2nc(-c3ccc(Cl)cc3)cs2)CC1,0.3,0.1,0.3,91*,0.39,65*
COC(=O)c1ccccc1NC(=O)CSc1nnc(-c2cccc(NC(C)=O)c2)n1C,0.1,0.6,0.25,39,-0.38,94*
O=S1(=O)C=C(SCc2cccc(Cl)c2)Nc2ccccc21,0.1,0.3,nt,74*,0.19,86*
Cc1ccccc1-n1c(C)nnc1SCc1cc(=O)oc2ccc3ccccc3c12,nt,nt,nt,nt,-2.5,nt
CS(=O)(=O)N1CCN(c2ccccc2NC(=O)CSc2ccc(Cl)cc2)CC1,0.2,0.1,-4*,87*,-0.62,78*
Cc1cccc2cc(C(c3nnnn3CC3CCCO3)N3CCc4ccccc4C3)c(=O)[nH]c12 (stereo not drawn),0.5,0.4,nt,60*,nt,47
Cc1[nH]c2ccccc2c1CCNC(=O)c1ccc2c(c1[N+](=O)[O-])C(=O)c1ccccc1C2=O,0.3,0.5,nt,47,-0.94,68*
Cc1ccc2cc(CN(Cc3cccs3)Cc3nnnn3CC3CCCO3)c(=O)[nH]c2c1C (stereo not drawn),0.4,0.8,-1.5,16,-0.93,56*
CCc1ccc2c(CN3CCc4cc(OC)c(OC)cc4C3)cc(=O)oc2c1,nt,nt,nt,nt,0.2,nt
Cc1nn(Cc2ccccc2)c2sc(C(=O)NCc3cccnc3)cc12,0.4,0.2,nt,82*,-0.33,62*
Nc1nc(SCc2ccccc2Cl)[nH]c(=O)c1-c1ccccc1,nt,nt,-1.9,nt,-1.4,nt
C/C(=N\N1CCN(C2c3ccccc3-c3ccccc32)CC1)c1ccncc1,0.2,0.5,0.16,52*,0.26,77*
COc1ccc(C2C=C(c3ccc(C)c(C)c3)Nc3ncnn32)c(OC)c1OC (stereo not drawn),0,0.1,-1.1,92*,nt,96*
Cc1ccccc1-c1nnc(SCc2ccccc2F)o1,0.9,0.9,-0.98,14,-0.83,8
Brc1c(CSc2nc3ccccc3o2)nc2ncccn12,0.4,1.3,-0.29,-31,1.7,64*
C#CCNC(=O)C1=C[C@H](C2CCCCC2)[C@@H](CCCO)[C@H](OCC)O1,nt,nt,1.8,nt,nt,nt
Cc1cc(C)c2cc(C#N)c(N3CCCC3)nc2c1,0.8,1,-0.027,1,-0.37,18

# Bioassay records deposited in PubChem by several laboratories.
